# Data taken from PubChem BioAssay AID1825 (The Scripps Research Institute Molecular Screening Center, 2009).
# Hit rate of the full screen: of about 290,000 compounds, about 2,300 (0.79%) were called active. No stated cut-off is given here; in the data, active means inhibition above about 22%; inactive means the rest. This excerpt belongs to a sample that is enriched for actives.
# Assay: IEC-6 cell viability reduction – luminescence, cytotoxicity control for KLF5 inhibitor project, primary screen (AID 1825);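 further: 0% = plate median of test compound wells and 100% = cytotoxic reference compound wells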
# Settings: IEC-6 cytotoxicity, at 5 µM, hits give high values
row,Structure (SMILES),inhibition
1,COc1ccccc1/C=C/C(=O)NC1CC2CCC1C2 (stereo not given),4.4% (inactive)
2,Cc1ccc(NC(=O)C(C)c2cccc(C(=O)c3ccccc3)c2)cc1 (stereo not given),3.2% (inactive)
3,Cc1nn2c(NCCN(C)C)c3c(nc2c1-c1ccccc1)CCC3,25% (active)
4,Cc1ccc(C(=O)CCC(=O)N(C)CC(=O)Nc2c(Cl)cccc2Cl)cc1,1.7% (inactive)
5,CCc1nn(CCCC(=O)Nc2ccc(C)cc2C)c(=O)c2cc3occc3n12,-4.9% (inactive)
6,CCn1cc(/C=C(\NC(=O)c2cc(OC)c(OC)c(OC)c2)C(=O)N2CCN(C)CC2)c2ccccc21,6.9% (inactive)
7,O=C(CCN1C(=O)C2C3C=CC(C3)C2C1=O)Nc1ccccc1F (stereo not given),-2.4% (inactive)
8,COc1ccc(CNC(=O)C(C)n2nc(C)c3c(C)n(-c4ccccc4)nc3c2=O)c(OC)c1 (stereo not given),0.3% (inactive)
9,O=C(c1ccc(S(=O)(=O)N2CCCC2)cc1)N1CCN(c2ccccc2F)CC1,2.3% (inactive)
10,CC(C)c1cc(C(=O)O)n[nH]1,1.7% (inactive)
11,Cc1cccc(-n2ncc(C#N)c2-n2cccc2)c1,1.1% (inactive)
12,Cc1cc(C)nc(S/C=C/C(=O)c2ccccc2)n1,31.5% (active)
13,CC(C)(C)c1cc[n+](-c2[nH]c(=O)sc2/C=N/N=C(\[O-])c2ccccc2)cc1,4.2% (inactive)
14,COc1ccccc1Oc1ccc(N/C=C2/CCCC2=O)cc1,-8.7% (inactive)
15,CCOC(=O)c1c(C)[nH]c2c1-c1ccccc1C(=O)C2=O,43.3% (active)
16,CCc1ccc(OCC2c3cc(OC)c(OC)cc3CCN2C(C)=O)cc1 (stereo not given),9% (inactive)
17,O=C(NCCCN1CCOCC1)c1cc(-c2cccc(O)c2)on1,-0.6% (inactive)
18,O=C(CN1C(=O)C2C3C=CC(C3)C2C1=O)Nc1nc(-c2ccccn2)cs1 (stereo not given),32.2% (active)
19,Cc1ccc(CNC(=O)C2CC(c3ccccc3[N+](=O)[O-])=NO2)o1 (stereo not given),4.8% (inactive)
20,CCOc1ccccc1N1CCN(C(=O)c2ccc3[nH]c(C)c(C)c3c2)CC1,36.2% (active)
21,O=C(N/N=C/c1coc2ccccc2c1=O)c1cc2ccccc2o1,4.7% (inactive)
22,O=C(N/N=C/c1c[nH]c2ccccc12)c1cc2ccccc2o1,12.6% (inactive)
23,COc1cc(NS(=O)(=O)c2ccc3ccccc3c2)c2ncccc2c1,93.3% (active)
24,Cc1cnc(NC(=O)c2ccc(Cl)nc2)s1,-6.8% (inactive)

row,Structure (SMILES),inhibition
1,CCC(Cc1ccccc1)NS(=O)(=O)c1ccc2c(c1)NC(=O)CS2 (stereo not given),2.9% (inactive)
2,CCOC(=O)[C@@H]1[C@H]2COc3ccc(Br)cc3[C@H]2N2C(=O)N(c3ccc(Cl)cc3)C(=O)[C@@]12C,-0.1% (inactive)
3,Cc1c(/C=N\NC(=O)c2cc3ccccc3o2)c2ccccc2n1C,43.7% (active)
4,O=C(COC(=O)c1cc(S(=O)(=O)N2CCCCC2)ccc1Cl)NCc1ccco1,6.2% (inactive)
5,C/C(=N\NC(=O)c1ccoc1C)c1ccccc1O,98.7% (active)
6,CCCC1=Nc2cc(C(=O)NCc3ccco3)ccc2Sc2ccccc21,62.9% (active)
7,CCCCNc1nc2c(c(=O)n(C)c(=O)n2C)n1Cc1cccc(OC)c1,25.1% (active)
8,COc1ccccc1N1CC(C(=O)Nc2nnc(SCC(=O)NCC3CCCO3)s2)CC1=O (stereo not given),5.1% (inactive)
9,Cc1cccc(CNS(=O)(=O)c2ccc(-c3cnc(C4CC4)o3)cc2)c1,4.4% (inactive)
10,CNC(=O)C1CCN(S(=O)(=O)c2c(C)noc2/C=C/c2cccc(C)c2)CC1,-7.8% (inactive)
11,CCOC(=O)c1[nH]c2c(c1-c1ccccc1)C(=O)CC(c1ccc(Cl)cc1)C2 (stereo not given),2% (inactive)
12,CN(Cc1ccccc1)S(=O)(=O)c1nnc(NC(=O)c2ccccc2F)s1,4.7% (inactive)
13,COc1cc(/C=C(\C#N)c2nc3ccccc3[nH]2)ccc1O,2% (inactive)
14,CN1C(=O)[C@H]2[C@@H](C3CC3)N3C(=O)CN(Cc4ccccc4)C(=O)[C@@]3(C)[C@H]2C1=O,-1.7% (inactive)
15,COc1ccc(N(C(=O)CNC(=O)c2ccco2)C(C(=O)NCC2CCCO2)c2ccccc2)cc1Cl (stereo not given),4.1% (inactive)
16,COc1ccc(NC(=O)c2cccc(NC(=O)c3ccco3)c2)c(OC)c1,4.3% (inactive)
17,Cn1cc(CNC(=O)c2ccc(OC3CCN(Cc4ccccn4)CC3)cc2)cn1,5.4% (inactive)
18,O=S(=O)(c1ccc(Br)cc1)N1CCC(c2nc3ccccc3[nH]2)CC1,43.7% (active)
19,Cc1ccc(CS(=O)(=O)c2ncc(Cl)c(C(=O)Nc3nnc(C)s3)n2)cc1,83.7% (active)
20,COc1ccc(CNS(=O)(=O)c2ccc(-c3cnc(C4CC4)o3)cc2)cc1,-1.9% (inactive)
21,Cc1ccc(-n2ncc3c2CC(C)(C)CC3NC(=O)Cc2c(C)noc2C)cc1 (stereo not given),4% (inactive)
22,COc1cccc(/C=N/Nc2ccc(Cl)nn2)c1,-3.1% (inactive)
23,C[N+](C)(C)CCNC(=O)c1cc[n+](Cc2ccccc2)c(/C=N/O)c1,-6.3% (inactive)
24,CN(C)CCNC(=O)c1[nH]nc2c1CCc1ccccc1-2,-3.9% (inactive)

row,Structure (SMILES),inhibition
1,CC(C)[C@@H](C(=O)O)N(Cc1cccc(CN([C@H](C(=O)O)C(C)C)S(C)(=O)=O)c1)S(C)(=O)=O,-3.4% (inactive)
2,CC(=O)Nc1ccc(Nc2ncnc3c2nnn3Cc2ccccc2Cl)cc1,1.1% (inactive)
3,Cc1ccc(S(=O)(=O)CC(=O)Nc2nnc(C)s2)cc1,-1.2% (inactive)
4,O=C(Cc1ccc([N+](=O)[O-])cc1)Nc1ccc(C(=O)N2CCOCC2)cc1,-2.8% (inactive)
5,Cc1ccc(SCCC(=O)OCC(=O)Nc2ncc(Cl)cc2Cl)cc1,-3.3% (inactive)
6,CC1CCCN(S(=O)(=O)c2ccc(C(=O)Nc3nnc(-c4ccncc4)o3)cc2)C1 (stereo not given),-1% (inactive)
7,COc1ccccc1NC(=O)C1=C(C)NC(=O)NC1c1ccc(C)s1 (stereo not given),-4.5% (inactive)
8,Cc1cc(Oc2ccc(Cl)cc2)nc(SCC(=O)c2ccccc2)n1,1.9% (inactive)
9,O=C(CN1CCN(Cc2ccccc2)CC1)Nc1ccc(F)c(F)c1,6.7% (inactive)
10,Cc1nc(Cl)c2oc3ccccc3c2n1,-5.3% (inactive)
11,CCN1/C(=C/c2ccc3ccc(C)cc3[n+]2CC)Sc2ccccc21,33.6% (active)
12,CC(C)OC(=O)CN1C(=O)C(=O)c2ccccc21,24.8% (active)
13,Cc1onc(NC(=O)c2ccc([N+](=O)[O-])o2)c1Br,46.1% (active)
14,CN(CCc1ccccn1)C1CCCN(S(=O)(=O)c2ccccc2Cl)C1 (stereo not given),5.5% (inactive)
15,CCCOC(=O)c1[nH]c2c(c1C)C(=O)CC(c1cccs1)C2 (stereo not given),81.1% (active)
16,CSc1ccc(/C=N\NC(=O)COc2ccc(Cl)cc2Br)cc1,7.1% (inactive)
17,Cc1cccc(Nc2nc(-c3ccccc3)cs2)n1,5.9% (inactive)
18,O=C(Nc1ccccc1Cl)/C(Cl)=C(\Cl)S(=O)c1ccccc1 (stereo not given),96.8% (active)
19,CC(C)CC(=O)N1CCN(Cc2ccccc2Br)CC1,1.6% (inactive)
20,COc1ccc(CCNC(=O)c2c(C)nn(-c3ccccc3)c2Cl)cc1,-1.7% (inactive)
21,S=C(Nc1ccc(Br)cc1)NC1CCN(Cc2ccccc2)CC1,11.3% (inactive)
22,O=C(Nn1cnnc1)c1cc(Cl)ccc1Cl,1.3% (inactive)
23,COC(=O)NC1(C(F)(F)F)NC(=O)N(C2CCCCC2)C1=O (stereo not given),1.9% (inactive)
24,COc1ccc(C(=O)Nc2ccc(N3CCC(C)CC3)cc2)cc1Br,-5.3% (inactive)

row,Structure (SMILES),inhibition
1,Cc1nnc(NC(=O)Nc2ccc(Cl)c(Cl)c2)s1,4.3% (inactive)
2,COc1ccc(C(=O)NC2CCCc3c2cnn3-c2cccc(C)c2C)c(OC)n1 (stereo not given),8.5% (inactive)
3,O=C(COC(=O)c1ccc(F)cc1)Nc1nc2ccc([N+](=O)[O-])cc2s1,-0.2% (inactive)
4,Cc1ccc(Cl)cc1NC(=O)C1CCCN(c2cnccn2)C1 (stereo not given),-2.8% (inactive)
5,COc1ccccc1N(CC(=O)N/N=C(\C)c1ccccc1O)S(=O)(=O)c1ccc(C)cc1,33.8% (active)
6,COc1ccc(/C=N/Nc2nc3ccccc3c(=O)[nH]2)cc1,1.1% (inactive)
7,COc1ccc(S(=O)(=O)N(CC(=O)N/N=C/c2ccccc2C(=O)O)c2ccccc2OC)cc1,2.9% (inactive)
8,C/C(=N\NC(=O)Cc1ccc(Cl)cc1)c1ccccn1,-2.8% (inactive)
9,CC(C)OC(=O)CN1C(=O)c2ccccc2C1=O,1.2% (inactive)
10,CSc1ccccc1OCc1cc(C(=O)N2C[C@H]3CC[C@H]2C3)no1,1.9% (inactive)
11,COc1cc(C(=O)OC2CCOC2=O)c([N+](=O)[O-])cc1OC (stereo not given),-4% (inactive)
12,COCCNc1ncnc2c1nc1n2CCCC1,2.4% (inactive)
13,COc1ccc(/C=N/N(C)C2=NS(=O)(=O)c3ccccc32)cc1OC,-2.2% (inactive)
14,CCOc1cc(C)c(S(=O)(=O)NCc2ccccn2)cc1C,4.3% (inactive)
15,O=C(c1n[nH]c2c1CCC2)N1CCCC(Nc2cccc(F)c2)C1 (stereo not given),-8.3% (inactive)
16,CC(=O)Nc1c2c(nn1-c1ccc(C)cc1C)CS(=O)C2 (stereo not given),-0.7% (inactive)
17,CN(c1ccccc1)S(=O)(=O)c1ccc(Cl)c(C(=O)OCC(=O)NCc2ccco2)c1,-4.1% (inactive)
18,C/C(=N\NC(=O)CNc1cccc2ccccc12)c1ccc(Br)s1,0.2% (inactive)
19,COc1ccccc1/C=N\Nc1cc(C)nc(-n2nc(C)cc2C)n1,-10.1% (inactive)
20,CCCC(=O)Nc1nc2ccc(NC(=O)c3c(F)c(F)c(OC)c(F)c3F)cc2s1,76.8% (active)
21,CC(=O)Nc1c2c(nn1-c1cccc(C)c1)CSC2,2.5% (inactive)
22,Cc1nc2sccn2c(=O)c1S(=O)(=O)NCCc1ccccc1,-0.1% (inactive)
23,COc1ccc(CCNC(=O)c2ccccc2OCc2ccccc2)cc1,-0.9% (inactive)
